The source made the active and inactive calls.

Experiment [1] is described as follows: small molecules captured by biotinylated probe aFSTL3 – biochemical, small-molecule microarray, fluorescence 635/667, stem cell growth factor project, primary screen (AID 1064).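 Also: measures binding of the biotinylated anti-FSTL3 antibody to printed compounds.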 The note with it: higher = more signal.
Experiment [2] in a line: binders from COS7 lysate, DM2A8 probe, primary screen, torsin A project, cell lysate, small-molecule microarray, fluorescence 635/667 (AID 1065). The note with it: higher = more signal, COS7 lysate expressing mutant human TOR1A.
The nature of experiment [3]: small molecules captured by biotinylated probe aFGF2 – biochemical, small-molecule microarray, fluorescence 635/667, stem cell growth factor project, primary screen (AID 1067).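 Also: measures binding of biotinylated aFGF2 protein to printed compounds on slides; z-score merges feature fluorescence and signal-to-noise across triplicate slides.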 The following applies: higher = more signal.
Experiment [4] in a line: small molecules captured by biotinylated probe aFGF10 – biochemical, small-molecule microarray, fluorescence 635/667, stem cell growth factor project, primary screen (AID 1071).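 Also: score merges 667 nm spot intensity and signal to noise from triplicate slides.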 The note with it: higher = more signal.
Experiment [5] addresses Neurogenic locus notch homolog protein 2 (Homo sapiens) (UniProt Q04721). In words: small molecules binding Notch2 protein – biochemical, small-molecule microarray, 635 nm fluorescence, stem cell growth factors, primary screen (AID 1073). The following applies: higher = more signal.
In experiment [6] the target is Pro-neuregulin-1, membrane-bound isoform (Homo sapiens) (UniProt Q02297). In words: small molecules binding neuregulin-1 protein – biochemical, small-molecule microarray, fluorescence 635/667, psychiatric disease protein project, primary screen (AID 1075).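 Also: score combines 667 nm spot fluorescence with signal to noise.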 The note with it: NRG1 binding, 635 nm fluorescence, higher = more signal.
Experiment [7] has as its system Neuregulin-1 EGF-like domain. In words: small molecules binding NRG1 EGF domain – biochemical, small-molecule microarray, 635 nm fluorescence, primary screen (AID 1081).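 Also: binding of the protein to compounds printed on small-molecule microarray slides.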 The following applies: higher = more signal.
Experiment [8] in a line: FRG1 expression reporter modulators in myotubes – cell-based, C2C12 myotubes, firefly/Renilla luciferase, luminescence, FRG1 inhibition for FSHD, primary screen (AID 1084). The following applies: FRG1 promoter luciferase, higher = more signal, called active from +8 up or from −8 down.
A short description of experiment [9]: small molecules captured by biotinylated probe aFST – biochemical, small-molecule microarray, fluorescence 635/667, stem cell growth factor project, primary screen (AID 1086).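 Also: score merges 667 nm fluorescence with signal-to-noise of each printed compound spot.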 The note with it: higher = more signal.
Experiment [10] is described as follows: binders of probe aHhip on microarray, primary screen, stem cell growth factor project, biochemical, small-molecule microarray, fluorescence 635/667 (AID 1087).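 Also: score merges spot fluorescence at 667nm with spot signal to noise ratio.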 The following applies: higher = more signal.
Experiment [11] has as its system PRMT1 (protein arginine N-methyltransferase 1). Briefly: small molecules binding arginine methyltransferase PRMT1 – biochemical, small-molecule microarray, 635 nm fluorescence, primary screen (AID 1088).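 Also: binding of Prmt1 protein to compounds spotted on small-molecule microarray slides.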 The following applies: higher = more signal.
A short description of experiment [12]: growth effects on S. cerevisiae YJM789 – YJM789 clinical isolate, OD600, 24 h, basal, primary screen (AID 1089).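 Also: growth of clinical yeast isolate S. cerevisiae YJM 789 seeded 1000 cells per well; test concentration not given here.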 The following applies: higher = more signal, called active from +8 up or from −8 down.
The nature of experiment [13]: S. pombe growth modifiers, basal conditions – strain 972, OD600, 24 h, no modulator, primary screen (AID 1090).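 Also: basal condition with compound alone and no growth modifier present; test concentration not given here.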 The note with it: S. pombe 972 growth, higher = more signal, called active from +8 up or from −8 down.
A short description of experiment [14]: budding yeast growth modifiers under rapamycin – strain BY4716, OD600, 96 h, primary screen (AID 1091). Also: test concentration not given here. The following applies: S. cerevisiae BY4716 + rapamycin, higher = more signal, called active from +8 up or from −8 down.
The target in experiment [15] is Torsin-1A-interacting protein 2 (Homo sapiens) (UniProt Q8NFQ8). Briefly: small molecules binding lysate-expressed LULL1 – cell lysate, human LULL1 lysate, 635/667 nm fluorescence, primary screen (AID 1092).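 Also: probe is lysate of COS7 cells overexpressing human LULL1; score merges per-feature 667 nm fluorescence with signal-to-noise.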 The note with it: small-molecule microarray, hLULL1 lysate binding, 635 nm fluorescence; higher = more signal.
Experiment [16] in a line: optical density change of DRC41 E. coli – strain DRC41, OD650, 24 h, E. coli filamentation project, primary screen (AID 1093).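 Also: MC1000 strain lacking acrAB efflux and sulA so SOS filamentation is blocked; test concentration not given here.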 The following applies: E. coli DRC41 growth, higher = more signal, called active from +8 up or from −8 down.
Experiment [17] in a line: probe aLefty2 binding to arrayed compounds – biochemical, biotinylated probe, 635/667 nm fluorescence, primary screen (AID 1094).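 Also: score merges spot fluorescence near 667 nm with spot signal-to-noise ratio.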 The note with it: small-molecule microarray, higher = more signal.
The test system of experiment [18] is Noggin (protein binding on small-molecule microarray). In words: small molecules binding Noggin protein – biochemical, 635/667 nm fluorescence, primary screen (AID 1095).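 Also: score merges 667 nm feature fluorescence with signal to noise over triplicate slides.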 The note with it: 635 nm fluorescence, higher = more signal.
Experiment [19] deals with Neurogenic locus notch homolog protein 3 (Homo sapiens) (UniProt Q9UM47). Briefly: small molecules binding NOTCH3 protein – biochemical, 635/667 nm fluorescence, primary screen (AID 1096). The following applies: small-molecule microarray, 635 nm fluorescence, higher = more signal.
Experiment [20] in a line: probe aEGFR binding to arrayed compounds – biochemical, biotinylated probe, 635/667 nm fluorescence, primary screen (AID 1097).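 Also: probe is a biotinylated anti-EGFR antibody binding compounds printed on slides; score combines fluorescence near 667 nm and signal to noise of each spot.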 The following applies: small-molecule microarray, higher = more signal.

Pro-neuregulin-1, membrane-bound isoform (Homo sapiens), sequence (Q02297 whole entry, looked up, the tested form may be a part, canonical isoform): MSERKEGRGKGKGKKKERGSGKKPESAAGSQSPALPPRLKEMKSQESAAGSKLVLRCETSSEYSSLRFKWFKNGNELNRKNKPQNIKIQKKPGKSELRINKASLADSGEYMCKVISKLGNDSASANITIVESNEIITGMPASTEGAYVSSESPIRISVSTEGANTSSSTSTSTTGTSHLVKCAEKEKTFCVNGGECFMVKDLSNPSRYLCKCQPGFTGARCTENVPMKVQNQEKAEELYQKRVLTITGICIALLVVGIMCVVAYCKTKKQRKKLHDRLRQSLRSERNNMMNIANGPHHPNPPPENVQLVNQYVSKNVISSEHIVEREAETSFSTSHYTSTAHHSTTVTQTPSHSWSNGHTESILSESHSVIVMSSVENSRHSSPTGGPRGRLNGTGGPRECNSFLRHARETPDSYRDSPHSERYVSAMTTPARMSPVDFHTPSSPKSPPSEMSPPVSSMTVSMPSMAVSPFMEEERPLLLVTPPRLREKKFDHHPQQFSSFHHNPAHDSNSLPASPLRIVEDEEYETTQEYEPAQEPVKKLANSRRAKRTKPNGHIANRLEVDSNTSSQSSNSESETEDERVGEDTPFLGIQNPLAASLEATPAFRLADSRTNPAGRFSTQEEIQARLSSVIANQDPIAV
Neurogenic locus notch homolog protein 2 (Homo sapiens), sequence (Q04721 whole entry, looked up, canonical isoform): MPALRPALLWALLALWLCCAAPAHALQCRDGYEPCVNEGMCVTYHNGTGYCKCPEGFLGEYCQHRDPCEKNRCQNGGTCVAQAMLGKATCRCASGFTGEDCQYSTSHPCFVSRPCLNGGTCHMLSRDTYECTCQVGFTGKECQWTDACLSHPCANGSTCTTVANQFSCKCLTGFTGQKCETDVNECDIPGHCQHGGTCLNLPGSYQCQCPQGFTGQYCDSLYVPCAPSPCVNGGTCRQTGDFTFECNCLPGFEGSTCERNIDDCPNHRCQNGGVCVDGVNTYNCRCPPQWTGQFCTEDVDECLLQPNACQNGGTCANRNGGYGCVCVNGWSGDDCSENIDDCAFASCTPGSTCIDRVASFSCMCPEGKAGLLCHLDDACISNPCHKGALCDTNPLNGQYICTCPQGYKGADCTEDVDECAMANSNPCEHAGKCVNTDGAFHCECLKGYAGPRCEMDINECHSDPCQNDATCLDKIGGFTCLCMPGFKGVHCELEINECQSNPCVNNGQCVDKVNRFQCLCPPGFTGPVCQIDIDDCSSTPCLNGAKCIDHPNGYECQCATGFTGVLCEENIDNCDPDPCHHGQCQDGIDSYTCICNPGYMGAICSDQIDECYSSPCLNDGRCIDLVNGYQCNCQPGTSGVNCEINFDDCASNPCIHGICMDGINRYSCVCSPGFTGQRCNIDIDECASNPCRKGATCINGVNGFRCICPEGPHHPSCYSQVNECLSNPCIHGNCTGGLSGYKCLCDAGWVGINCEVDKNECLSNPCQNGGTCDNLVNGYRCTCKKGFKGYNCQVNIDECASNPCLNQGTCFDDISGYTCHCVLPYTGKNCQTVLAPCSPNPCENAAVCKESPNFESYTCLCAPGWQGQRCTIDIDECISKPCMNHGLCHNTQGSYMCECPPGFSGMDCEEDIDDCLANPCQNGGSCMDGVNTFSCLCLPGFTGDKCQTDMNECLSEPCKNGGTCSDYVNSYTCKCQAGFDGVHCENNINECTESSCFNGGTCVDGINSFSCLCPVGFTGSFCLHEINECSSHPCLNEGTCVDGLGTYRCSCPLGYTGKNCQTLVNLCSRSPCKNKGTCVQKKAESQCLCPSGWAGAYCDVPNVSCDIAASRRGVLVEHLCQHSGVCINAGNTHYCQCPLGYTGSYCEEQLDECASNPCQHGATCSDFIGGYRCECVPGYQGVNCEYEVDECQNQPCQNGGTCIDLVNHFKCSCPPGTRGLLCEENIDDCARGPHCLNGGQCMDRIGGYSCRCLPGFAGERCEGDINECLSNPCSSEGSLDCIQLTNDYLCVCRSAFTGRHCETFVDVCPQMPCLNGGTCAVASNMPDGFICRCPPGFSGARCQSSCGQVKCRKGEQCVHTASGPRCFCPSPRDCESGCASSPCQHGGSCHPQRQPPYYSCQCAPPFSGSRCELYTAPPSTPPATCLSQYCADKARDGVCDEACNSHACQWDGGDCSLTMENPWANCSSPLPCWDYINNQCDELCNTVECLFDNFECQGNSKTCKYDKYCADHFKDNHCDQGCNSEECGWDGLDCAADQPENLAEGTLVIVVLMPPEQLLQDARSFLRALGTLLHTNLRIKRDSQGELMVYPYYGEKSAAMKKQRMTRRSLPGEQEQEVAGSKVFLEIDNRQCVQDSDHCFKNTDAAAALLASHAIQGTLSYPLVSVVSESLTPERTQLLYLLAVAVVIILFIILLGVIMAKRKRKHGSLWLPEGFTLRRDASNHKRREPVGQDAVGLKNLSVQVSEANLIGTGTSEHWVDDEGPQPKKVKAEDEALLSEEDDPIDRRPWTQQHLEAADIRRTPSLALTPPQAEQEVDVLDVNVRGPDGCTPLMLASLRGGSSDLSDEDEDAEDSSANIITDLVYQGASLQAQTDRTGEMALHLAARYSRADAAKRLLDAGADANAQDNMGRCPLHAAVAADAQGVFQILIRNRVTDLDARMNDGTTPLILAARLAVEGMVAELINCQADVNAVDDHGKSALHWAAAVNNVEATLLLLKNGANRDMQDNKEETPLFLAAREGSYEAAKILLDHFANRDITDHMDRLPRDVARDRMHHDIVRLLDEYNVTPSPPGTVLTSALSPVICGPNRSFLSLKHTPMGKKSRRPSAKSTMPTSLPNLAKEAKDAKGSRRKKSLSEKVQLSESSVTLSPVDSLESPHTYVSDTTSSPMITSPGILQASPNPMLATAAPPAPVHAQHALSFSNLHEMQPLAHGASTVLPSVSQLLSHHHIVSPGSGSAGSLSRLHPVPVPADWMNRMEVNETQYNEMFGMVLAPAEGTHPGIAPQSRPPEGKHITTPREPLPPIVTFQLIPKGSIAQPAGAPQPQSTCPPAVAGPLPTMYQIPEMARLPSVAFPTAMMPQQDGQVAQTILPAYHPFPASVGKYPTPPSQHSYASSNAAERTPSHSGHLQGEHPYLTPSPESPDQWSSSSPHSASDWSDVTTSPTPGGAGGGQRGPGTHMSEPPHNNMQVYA
Torsin-1A-interacting protein 2 (Homo sapiens), sequence (Q8NFQ8 whole entry, looked up): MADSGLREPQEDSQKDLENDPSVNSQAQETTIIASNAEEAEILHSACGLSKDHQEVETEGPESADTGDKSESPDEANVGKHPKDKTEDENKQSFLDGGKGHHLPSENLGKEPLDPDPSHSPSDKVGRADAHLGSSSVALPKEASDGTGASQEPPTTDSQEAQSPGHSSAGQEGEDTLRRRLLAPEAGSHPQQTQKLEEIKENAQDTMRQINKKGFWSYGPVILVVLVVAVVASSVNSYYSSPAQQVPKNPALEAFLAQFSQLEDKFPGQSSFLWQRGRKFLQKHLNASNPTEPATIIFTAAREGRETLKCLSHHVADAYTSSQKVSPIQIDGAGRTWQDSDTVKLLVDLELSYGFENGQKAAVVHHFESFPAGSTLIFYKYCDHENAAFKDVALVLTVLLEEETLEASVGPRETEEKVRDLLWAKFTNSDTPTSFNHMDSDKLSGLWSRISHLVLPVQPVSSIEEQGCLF

Take `C[N+](C)(C)CCCC[C@@H]1NC(=O)[C@@H]2C[C@H](C(=O)NCc3ccc(F)cc3)[C@H](c3ccc(O)cc3)N2C1=O`: the composite z-score is 0.315 in experiment [1]; -0.4 in experiment [2]; -0.148 in experiment [3]; -0.447 in [4]; -1.3 in experiment [5]; 1.3 in [6]. Besides, the composite z-score in experiment [7] is 1.38; in [9], -0.936; in experiment [10], -0.201; in experiment [11] it was 0.116; in [15], 1.76; in [17] it was -0.139. Besides, the composite z-score in [18] was 0.401; in experiment [19], -0.146; in experiment [20], -0.271. Besides, the z-score in experiment [8] was 0.337 (inactive); in experiment [12], 0.166 (inactive); in experiment [13] it was 0.519 (inactive); in [14], 0.425 (inactive); in experiment [16] it was -0.66 (inactive).
Take `O=C(NCc1ccccc1)[C@@H]1c2ccccc2C(=O)N(Cc2cc(C(F)(F)F)cc(C(F)(F)F)c2)[C@H]1c1ccc(CO)cc1`: the composite z-score was -0.501 in experiment [1]; 1.62 in experiment [2]; -0.118 in [3]; 0.409 in [4]; 0.685 in experiment [5]; 0.71 in experiment [6]. The composite z-score was 1.27 in experiment [7]; 0.423 in [9]; 0.0505 in experiment [10]; 1.53 in [11]; 2.55 in experiment [15]; -0.0512 in experiment [17]. Further, the composite z-score is 1.37 in [18], 1.12 in [19] and 0.0453 in experiment [20]. Also, the z-score in experiment [8] was -0.354 (inactive); in experiment [12], 0.744 (inactive); in experiment [13], -0.077 (inactive); in experiment [14], 0.296 (inactive); in experiment [16], -1 (inactive).
As for `CC(C)NC(=O)[C@@H]1c2ccccc2C(=O)N(Cc2ccccc2C(F)(F)F)[C@H]1c1ccc(CO)cc1`, the composite z-score is -0.804 in experiment [1]; 0.313 in experiment [2]; 0.0553 in experiment [3]; -0.0635 in experiment [4]; -0.409 in experiment [5]; -0.774 in experiment [6]. The composite z-score is 0.837 in [7]; 0.618 in experiment [9]; -0.668 in experiment [10]; -0.123 in [11]; 2.36 in [15]; -0.241 in experiment [17]. Further, the figures for the composite z-score in experiment [18], in experiment [19] and in experiment [20] were -0.238, 0.0828 and 0.668, respectively. In addition, the z-score in experiment [8] is -1.26 (inactive); in experiment [12], -0.202 (inactive); in experiment [13] it was 0.163 (inactive); in experiment [14], -1.04 (inactive); in [16], -0.327 (inactive).
On to `CCCC#C[Si](O[C@H](CC)c1cn(Cc2ccccc2)nn1)(C(C)C)C(C)C`, for which the composite z-score in experiment [1] is -0.0658; in experiment [2], 0.0418; in experiment [3] it was 0.0252; in experiment [4] it was 0.435; in experiment [5], 0.734; in experiment [6] it was 0.53. Moreover, the composite z-score in [7] was 1.02; in [9], 0.278; in experiment [10], -0.166; in [11], 1.49; in experiment [15] it was 1.72; in experiment [17] it was 0.052. Also, the composite z-score in [18] is 1.31; in experiment [19], 1.09; in [20], 0.0458. Also, the z-score in [8] was 0.403 (inactive); in experiment [12] it was -1.25 (inactive); in [13], -14.6 (active); in experiment [14], -3.55 (inactive); in [16], 0.657 (inactive).
In the case of `COCC(=C=CC[C@H](O)c1ccccc1OCCO)C[C@H](O)COCc1ccccc1`, the composite z-score in experiment [1] is -0.287; in experiment [2], 0.584; in [3], -0.0004; in [4], 1.3; in [5], 0.41; in experiment [6], 1.22. Moreover, the composite z-score was 0.571 in experiment [7]; 0.092 in experiment [9]; 0.107 in experiment [10]; 1.55 in experiment [11]; 2.71 in experiment [15]; -0.0113 in [17]. For the same molecule, the composite z-score in [18] was 0.513; in [19] it was 0.271; in experiment [20], 0.312. The z-score in experiment [8] is 0.291 (inactive); in experiment [12], -0.16 (inactive); in [13], -1.15 (inactive); in [14] it was -0.619 (inactive); in [16], -0.111 (inactive).
